The whole screen tested about 290,000 compounds, of which about 3,000 (1%) were called active. This is one part of a sample in which actives are shown more often than they occur. Unmarked numbers belong to inactive results. Cut-off read from the data, not from the text of the source: active = inhibition mostly above about 36% (no sharp cut-off); inactive = mostly below about 34%.
Test: NOD1 signaling inhibitors, primary screen, cell-based, luminescence, uHTS (AID 1578);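 note: HEK-293T reporter cells stimulated with the NOD1 agonist gamma-tri-DAP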
Conditions: NOD1-driven NF-kB luciferase reporter cells, at 4 µM, stronger effect = higher value

In order of falling inhibition:
1. c1ccc2c(c1)CCN(c1ncnc3c1[nH]c1ccccc13)C2  81.6%
2. Cc1ccc2[nH]c3c(N4CCN(Cc5ccc6c(c5)OCO6)CC4)ncnc3c2c1  73.7%
3. COc1cccc2[nH]c3c(N4CCN(Cc5ccc6c(c5)OCO6)CC4)ncnc3c12  60.8%
4. Cc1ccc2c(c1)[nH]c1c(N3CCN(Cc4ccc5c(c4)OCO5)CC3)ncnc12  58.5%
5. CN1C(=O)/C(=C\c2ccccc2)Sc2ccc(C(=O)N3CCN(c4ccccn4)CC3)cc21  46.8%
6. CCOC(=O)C1=C(C)N=C2c3ccccc3C(=O)C2C1c1ccc(C)cc1 (centres undefined)  44.1%
7. O=C1C=C(c2cccs2)C[C@H](c2ccccc2)[C@H]1n1nnc([N+](=O)[O-])n1  42.1%
8. COc1ccc2[nH]c3c(N4CCN(Cc5ccc6c(c5)OCO6)CC4)ncnc3c2c1  23.1%
9. CN1C(=O)/C(=C/c2ccc(C(F)(F)F)cc2)Sc2ccc(C(=O)N3CCN(c4ccccn4)CC3)cc21  17.8%
10. CCOC(=O)C1=C(C)N=C2c3ccccc3C(=O)C2C1c1ccc(Cl)cc1 (centres undefined)  16.6%
11. CCN(CC)C(=O)c1sc(NC(=S)N2CCN(C(=O)C3CCCO3)CC2)c(C(=O)OC)c1C (centres undefined)  2.3%
12. Cc1ccccc1-n1c(=O)cc(NCc2ccc3c(c2)OCO3)[nH]c1=O  -1.9%
13. CCN(CC)S(=O)(=O)c1ccc(S(=O)(=O)Nc2ccc(C(=O)N3CCCC3)cc2)cc1  -2.4%
14. Brc1ccc2[nH]c3c(N4CCc5ccccc5C4)ncnc3c2c1  -5.4%
15. N=c1oc2ccc(Cl)cc2cc1C(=O)Nc1ccc(F)cc1  -7.8%
16. O=C(CCS(=O)(=O)c1ccccc1)Nc1ccccc1N1CCOCC1  -9%
17. O=C(COC(=O)Cc1cccs1)Nc1ccc(F)c(F)c1F  -10.6%
18. COc1ccc(NC(=O)CCN2C(=O)c3cccc([N+](=O)[O-])c3C2=O)cc1  -11.3%
19. Cc1cc(C)cc(NC(=O)C2C3C=CC(O3)C2C(=O)O)c1 (centres undefined)  -15.9%
20. Cc1c(OCC(=O)NCCCn2ccnc2)ccc2c3c(c(=O)oc12)CCC3  -17.1%
21. O=C1C=C(c2ccccc2)C[C@H](c2cccs2)[C@H]1n1cnc([N+](=O)[O-])c1  -24.8%

With `Fc1ccc2[nH]c3c(N4CCN(Cc5ccc6c(c5)OCO6)CC4)ncnc3c2c1` the inhibition was 58.2% (active).
In the case of `COc1ccc2c(c1)[nH]c1c(N3CCN(Cc4ccc5c(c4)OCO5)CC3)ncnc12`, the inhibition is reported as 86% (active).
For `CCOC(=O)C1=C(C)N=C2c3ccccc3C(=O)C2C1c1ccc(Br)cc1` (centres undefined), the inhibition was 72.4% (active).
